High-throughput results deposited in PubChem BioAssay by National Center for Advancing Translational Sciences (NCATS).
The list is not random: actives were taken first. Their share in the collection is about 9.5%.
NPSR antagonist – antagonists of human neuropeptide S receptor cAMP signaling; CHO-NPSR cells, cAMP TR-FRET, antagonist mode; AID 1461; Q6W5P4; 1% of 220,000 active; Potency, µM (top dose mostly 38.3 µM), inactives show top-dose activity change, negative = inhibition, hits mostly inhibitors; also: nearly all actives have a fitted effect of over 50% in size
Target sequence (Q6W5P4 whole entry, looked up): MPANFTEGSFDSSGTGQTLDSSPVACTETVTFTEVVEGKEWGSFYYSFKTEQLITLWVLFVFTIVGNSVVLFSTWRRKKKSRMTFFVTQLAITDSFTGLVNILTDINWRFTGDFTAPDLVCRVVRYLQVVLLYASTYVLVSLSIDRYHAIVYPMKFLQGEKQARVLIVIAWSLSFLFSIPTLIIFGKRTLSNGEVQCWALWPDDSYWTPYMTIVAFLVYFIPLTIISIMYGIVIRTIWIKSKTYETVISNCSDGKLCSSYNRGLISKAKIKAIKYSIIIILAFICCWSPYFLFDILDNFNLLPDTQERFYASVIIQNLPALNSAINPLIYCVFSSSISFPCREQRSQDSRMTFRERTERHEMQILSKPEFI
HPGD inh – inhibitors of human 15-hydroxyprostaglandin dehydrogenase (HPGD) | P15428 | purified HPGD, NADH fluorescence kinetic, PGE2 substrate | Potency, µM, for the others: at the highest dose activity change, negative = inhibition, actives largely listed as inhibitors | 4.3% of 150,000 active | AID 894; active = well fitted inhibition curve with a large enough effect, not every such curve was filed as active; inconclusive = small, poorly fitted or top-dose-only effect, or another doubt; inactive = no such curve, though single readings can be large or run the other way
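20 nM HPGD preincubated 15 min at room temperature with compound in 50 mM Tris-HCl pH 8, 0.01% Tween 20. Started with 1 mM NAD+ and 30 uM prostaglandin E2; NADH fluorescence (360/450 nm) read 5 times over 30-s intervals, last minus first.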
Tau ThT inhib – inhibitors of human tau fibril formation, thioflavin T binding; AID 1460; P10636; recombinant tau K18 P301L, heparin-induced fibrillization, ThT fluorescence; Potency, µM (doses to about 57.4 µM), without a hit: at the top dose activity, negative = inhibition, actives largely listed as inhibitors; 2.1% of 270,000 active; also: nearly all actives have a fitted effect of over 55% in size
Target sequence (P10636 561-689 P618L limits assumed): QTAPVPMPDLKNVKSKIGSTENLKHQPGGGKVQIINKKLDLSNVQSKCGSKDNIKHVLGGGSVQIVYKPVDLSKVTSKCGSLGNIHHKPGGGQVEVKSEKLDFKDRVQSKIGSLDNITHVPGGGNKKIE
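Aggregation was driven by heparin (20 uM final) acting on recombinant tau […] bearing P301L in 100 mM sodium acetate pH 7; fibrils were detected with Thioflavin T.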
Tau fibril FP – blocks human tau fibril formation measured by polarization | P10636 | K18 P301L tau heparin fibrillization, Alexa594 FP, 6 h | Potency, µM (series often up to 57.7 µM), for the others: top-dose activity, negative = inhibition, usual class: inhibitors | 0.39% of 280,000 active | AID 1468; also: nearly all actives have a fitted effect of over 55% in size
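Recombinant K18 P301L […], labeled with Alexa 594 at 0.24 uM over 15 uM unlabeled; heparin inducer 20 uM final; 37 C, 6 hr; FP endpoint.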
Tau fluor counter – counter-screen for tau fibril formation inhibitors | AID 1463 | tau K18 P301L Alexa594 fluorescence, heparin fibrillization | Potency, µM (titrated, usually from 57.7 µM), for inactives: at the top dose activity change, negative = decrease | 0.93% of 280,000 active; also: nearly all actives have a fitted effect of over 55% in size
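Human tau K18 P301L (15 uM unlabeled, 0.24 uM Alexa 594-labeled) in 100 mM sodium acetate pH 7 with 20 uM heparin, 6 hr at 37 C. ThT 30 uM added, 1 hr ambient; Alexa 594 FP and total fluorescence read at 555/632 nm.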
ALDH1A1 inh – ALDH1A1 (human) enzyme inhibition; P00352; Purified ALDH1A1, NADH fluorescence, propionaldehyde substrate; Potency, µM (doses to about 75.3 µM), inactives show top-dose activity, negative = inhibition, most hits filed as inhibitors; 7.3% of 220,000 active; AID 1030; active = well fitted inhibition curve with a large enough effect, not every such curve was filed as active; inconclusive = small, poorly fitted or top-dose-only effect, or another doubt; inactive = no such curve, though single readings can be large or run the other way;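 also: plate controls were no enzyme wells and a reference inhibitor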
* hit, by the source's call; ? = inconclusive; · = not tested or not shown; [ ] = remark or other dose. Unless noted, calls follow the shape of the dose curve; as a rule, active = well fitted curve in the direction sought with a large enough effect; inconclusive = small, poorly fitted or top-dose-only effect, or another doubt; inactive = no such curve, though single readings can be large; an effect the other way counts as inactive or inconclusive. Unless noted, % is scaled to controls: 0 for no effect and ±100 for the full control effect; potency is read from the fitted curve at half-maximal effect.

SMILES	NPSR antagonist	HPGD inh	Tau ThT inhib	Tau fibril FP	Tau fluor counter	ALDH1A1 inh
COc1ccc(C(C#N)C2(C)OCCO2)cc1OC (stereo unspecified)	-14.7%[46.1 µM]	-8.6%	12.6%	-2.3%	3.1%	11.2µM*
O=C(/C=C/c1ccccc1)Oc1ccccc1C(=S)N1CCOCC1	-25.9%	·	-16.5%	-11.2%	-21.8%	?
CC1CCN(S(=O)(=O)c2ccc3c(c2)c(=O)c(C(=O)NC(C)c2ccccc2)cn3C)CC1 (stereo unspecified)	·	·	-7.9%	-3.8%	?	·
CCc1ccc(C(=O)NC(=S)Nc2ccc3c(c2)OCCO3)cc1	-1.7%	-15.1%	?	?	?	17.8µM*
CCNc1nc(NCC)nc(Oc2ccc(OCC)nn2)n1	2.5%[46.1 µM]	-6.7%	-2.3%	3.0%	-2.1%	10.3%
O=C(/C=C(\c1ccc(Cl)cc1)n1cncn1)c1ccc(Cl)cc1	-27.1%[46.1 µM]	-24.2%	-1.1%	-12.9%	-3.8%	2.24µM*
Cc1sc2c(c1C)c(=O)nc1n2Cc2ccccc2-1	-0.2%[46.1 µM]	?	?	-0.4%	-3.3%	?
O=C(Nc1ccc(F)cc1F)Nc1csc2ccccc12	55.2%	·	?	6.4%	11.2µM*[quencher]	·
CN(C)c1ccc(C(CNC(=O)c2ccc(C(C)(C)C)cc2)N2CCOCC2)cc1 (stereo unspecified)	·	·	?	-11.9%	?	·
Cc1ccc(C(=O)NC(=S)Nc2ccc3c(c2)OCCO3)c(C)c1	-24.6%[46.1 µM]	-1.7%	?	-7.2%	-29.3%	?
CCOC(=O)c1ccc(N2C(=O)CC(N3CCC(C(N)=O)(N4CCCCC4)CC3)C2=O)cc1 (stereo unspecified)	12.8%[46.1 µM]	-13.0%	-15.2%	-1.8%	-3.1%	8.91µM*
COc1ccc(CCNC(=O)c2cc3c(=O)[nH]c4ccc(C)cc4c3s2)cc1OC	·	·	-2.3%	?	-21.9%	·
Brc1cccc(OCCCN2CCCCCC2)c1	-18.3%	·	3.1%	2.0%	5.4%	12.6µM*
CCNc1nc(NCC)nc(N/N=C/c2ccc([N+](=O)[O-])o2)n1	8.5%[46.1 µM]	-10.8%	?	6.8%	-7.6%	5.5%
C=CSc1sc(Cl)c(N(CC)CC)c1[N+](=O)[O-]	-27.2%	·	?	-10.9%	-4.4%	15.8µM*
O=C(/C=C/Nc1ccccc1F)c1cccs1	4.3%	-11.4%	?	-9.9%	-18.5%	?
Cc1ccc2[nH]c3c(c2c1)CN(C(=O)CN1CCN(c2cccc(C)c2C)CC1)CC3	-13.6%[46.1 µM]	?	?	-2.2%	?	4.47µM*
COC(=O)CCC(=O)N1CCCC(CNS(=O)(=O)c2ccc(OC)cc2)C1 (stereo unspecified)	-17.5%	·	-10.2%	5.8%	-4.5%	8.91µM*
Cc1c(CCC(=O)NCCc2ccc(Cl)cc2)c(=O)oc2c(C)c(O)ccc12	·	·	-4.0%	-18.9%	-11.6%	·
COc1cc(/C=C(\C#N)c2nc3ccccc3[nH]2)cc(OC)c1O	-30.6%	·	7.08µM*	?	?	9.2%
CCOc1ccccc1OCc1nn2c(COc3ccccc3)nnc2s1	-18.5%[46.1 µM]	11.2µM*	?	-4.0%	-7.3%	7.94µM*
CCC(C)[C@H](NC(=O)Nc1cccc(OC)c1)C(=O)OC (stereo partly specified)	-4.8%[46.1 µM]	-12.2%	2.1%	-1.5%	-1.6%	0.1%
CCN1C(=O)/C(=C/c2cnn(CC)c2C)SC1=S	-0.2%	-15.3%	?	-2.6%	-16.5%	2µM*
O=C1/C(=C\c2ccccn2)SC(=S)N1Nc1ncc(C(F)(F)F)cc1Cl	?	31.6µM*	28.2µM*	?	-29.5%	?
CC(=O)c1cccc(NC(=S)NC(=O)c2ccc(C)cc2)c1	-4.2%	·	-10.6%	-3.3%	-3.5%	?
CSC1=C(C#N)C(c2cccc(Br)c2)CC(=O)N1 (stereo unspecified)	-3.4%[46.1 µM]	-15.2%	-5.4%	-10.7%	-9.1%	5.2%
O=C(c1csnn1)N1CCC2(CCCN(c3ccc(-c4ccccc4)cc3)C2)CC1	·	-12.7%	·	·	·	-12.9%
C/C(=N/Nc1nc(C)cc(=O)[nH]1)C(=O)O	·	0.8%	·	·	·	5.1%[13.5 µM]
